Hits are enriched below; roughly 2% of the tested compounds scored in any of these assays.
aSyn yeast inh = qHTS of alpha-syn Inhibitors; Yeast expressing alpha-synuclein, growth rescue, BacTiter-Glo, 24 h; Potency, µM (titrated, usually from 46.1 µM), for inactives: at the top dose growth rescue (activation), actives largely listed as activators; 370,000 compounds, 0.14% hits; AID 652106, 2013; note: potency is the fitted concentration of half-maximal effect; % of control where 0% means no effect; nearly all actives have a fitted effect of over 65% in size
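Readout is rescue of growth in alpha-synuclein-expressing yeast, so inhibitors of toxicity appear as activators. Growth after 24 hr at 30 deg C in galactose medium is quantified by luminescence.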
TDP43 rescue = qHTS of TDP-43 Inhibitors; TDP-43 expressing yeast growth rescue, BacTiter-Glo, 24 h; Potency, µM (doses to about 46.1 µM), for inactives: at the top dose growth rescue (activation), most hits filed as activators; 410,000 compounds, 1.8% hits; AID 652104, 2013; note: potency is the fitted concentration of half-maximal effect; % of control where 0% means no effect; nearly all actives have a fitted effect of over 50% in size
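Luminescence from BacTiter-Glo reports growth of TDP-43-expressing yeast after 24 hr at 30 deg C with compound. Cells were raffinose-pregrown to mid-log, then seeded in galactose medium at OD600=0.02.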
Abeta rescue = qHTS for compounds that reverse cellular toxicity of Amyloid beta (A-beta) peptide in yeast: Primary Screen. yeast expressing A-beta42, growth rescue, OD600, 48 h; response scale: 0% DMSO, 100% iron-clioquinol control. Potency, µM (highest dose often 46.1 µM), most hits filed as activators. 410,000 compounds, 0.063% hits. AID 1347071, 2019; note: potency is the fitted concentration of half-maximal effect; nearly all actives have a fitted effect of over 55% in size
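Yeast growth medium received pinned compounds, then yeast cells expressing toxic A-beta were added; plates incubated at 30 C for 48 hr. Growth read as absorbance at 600 nm, normalized to DMSO and equimolar FeCl3 plus clioquinol controls.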
IDH1 R132H inh = qHTS for Inhibitors of mutant isocitrate dehydrogenase 1 (IDH1): qHTS. Isocitrate dehydrogenase [NADP] cytoplasmic (Homo sapiens), O75874. IDH1-R132H enzyme, NADPH consumption, diaphorase/resazurin fluorescence. Potency, µM (top dose mostly 76.6 µM), for the others: at the highest dose activity change, negative = inhibition, actives largely listed as inhibitors. 390,000 compounds, 0.093% hits. AID 602179, 2012; note: potency is the fitted concentration of half-maximal effect; % is set by controls: 0 for no effect and ±100 for the full control effect; nearly all actives have a fitted effect of over 65% in size
Target sequence (O75874 whole entry R132H, stated change not applied): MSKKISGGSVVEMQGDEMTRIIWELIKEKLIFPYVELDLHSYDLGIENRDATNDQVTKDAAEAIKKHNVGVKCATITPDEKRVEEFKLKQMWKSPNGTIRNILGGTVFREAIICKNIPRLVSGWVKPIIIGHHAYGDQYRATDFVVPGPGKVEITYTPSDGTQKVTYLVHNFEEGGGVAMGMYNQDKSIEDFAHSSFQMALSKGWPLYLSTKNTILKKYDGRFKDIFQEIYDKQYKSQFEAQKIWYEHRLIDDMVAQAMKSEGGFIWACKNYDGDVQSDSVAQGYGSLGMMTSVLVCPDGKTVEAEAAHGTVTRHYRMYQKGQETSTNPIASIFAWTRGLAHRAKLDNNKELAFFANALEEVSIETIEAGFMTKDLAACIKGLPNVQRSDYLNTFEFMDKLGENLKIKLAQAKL
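IDH1-R132H (0.5 ug/mL dispensed) in pH 7.5 Tris buffer was preincubated 30 min with compound, then given a substrate mix of 0.016 mM NADPH and 2 mM alpha-KG for 80 min at room temperature; remaining NADPH was read by diaphorase/resazurin fluorescence.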
FUS yeast rescue = qHTS for Suppressors of FUS Proteinopathy: Primary screen using FUS-linked yeast assay | Potency, µM (highest dose often 76.6 µM), actives largely listed as activators | 390,000 compounds, 0.24% hits | S. cerevisiae FUS-expressing, growth rescue, OD600, 24 h;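 note: potency is the fitted concentration of half-maximal effect; plate controls were DMSO vehicle for no effect and reference control for full effect; nearly all actives have a fitted effect of over 55% in size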
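Steps: raffinose overnight preculture; dilution to OD 0.005 in 2% galactose minimal medium; compound addition (concentration series); 24hr at 30C, 99% humidity; absorbance read at 600 nm.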
LDHA block = qHTS assay for inhibitors of human lactate dehydrogenase | activity change, % (values are at about 110 or 230 µM) | purified LDHA, NADH/diaphorase-resazurin fluorescence; hits give low values | L-lactate dehydrogenase A chain (Homo sapiens), P00338 | 480,000 compounds, 0.15% hits; in the data active = activity change below about -30%; inconclusive = mostly about -25% to -30%;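 note: plate controls were DMSO wells for no effect and wells without enzyme for full effect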
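Human LDH5 at 2 nM final in Tris HCl pH 7.4 with 0.06 mM NADH and 0.2 mM pyruvate, reacted 5 minutes at room temperature. Remaining NADH coupled via diaphorase/resazurin; resorufin fluorescence read at 0 and 20 minutes, normalized to enzyme-free and DMSO wells.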
* hit, by the source's call; i = inactive; ? = inconclusive; . = not tested or not shown; [ ] = another dose, or the depositor's remark. Unless noted, calls come from the whole dose curve; as a rule, active = well fitted curve in the direction sought with a large enough effect; inconclusive = small, poorly fitted or top-dose-only effect, or another doubt; inactive = no such curve, though single readings can be large; an effect the other way counts as inactive or inconclusive.

SMILES | aSyn yeast inh | TDP43 rescue | Abeta rescue | IDH1 R132H inh | FUS yeast rescue | LDHA block
CC(=O)c1cccc(NC(=O)C2Cc3c(-c4ccc(Cl)cc4)ccnc3O2)c1 (configuration not stated) | ? | ? | i | . | 40µM* | -6
CCc1ccccc1N1C(=O)N(Cc2cc(=O)n3ccccc3n2)c2ccccc2S1(=O)=O | . | 11µM* | i | 6% | 32µM* | 0
COCCNc1nc(Oc2ccccc2)c2sccc2n1 | -8% | ? | i | . | i | -6
CCOc1ccc(CCN2C(=S)N([C@@H](Cc3ccccc3)CN3CCCC3CN3C(=S)NC[C@@H]3Cc3ccccc3)C[C@@H]2Cc2ccc(O)cc2)cc1 (some centres not stated) | -27% | -23% | i | . | 11µM* | 3
COc1ccc(N2CCN(C(=O)Cc3csc(NC(=O)Nc4ccccc4OC)n3)CC2)cc1 | 0% | 24% | i | 3% | ? | -1
CCOC(=O)c1ccc(N2C(=O)C3C(C2=O)C(C(=O)c2ccc(Cl)cc2)N2CCCC32)cc1 (configuration not stated) | 3% | -1% | i | 5% | 13µM* | -11
CCc1ccc(CNC(=O)C(=O)c2c(C)[nH]c3ccccc23)cc1 | . | . | . | . | . | 22
Cc1c(C(=O)NCCc2ccc(Cl)cc2)sc2nc3n(c(=O)c12)CCC3 | 8% | ? | i | 5% | i | -4
O=c1[nH]cccc1NS(=O)(=O)c1ccc(Cl)c(C(F)(F)F)c1 | . | . | . | . | . | 76
CCOC(=O)c1cn(CC)nc1S(=O)(=O)N1CCOCC1 | . | . | . | . | . | 9
Brc1cccc(Nc2nc(-c3cccnc3)cs2)c1 | -8% | 3.2µM* | i | 7% | i | 0
CCOc1ccccc1CN1CCCCCC1c1sccc1C (configuration not stated) | . | . | . | . | . | -31*
CCCOc1ccc(F)cc1-c1cc(C(=O)NCc2ccccc2)[nH]n1 | 0% | ? | i | . | i | -11
Oc1ccc(C[C@@H]2CNC(=S)N2CCc2cc(C(F)(F)F)cc(C(F)(F)F)c2)cc1 | 0% | 36% | i | -3% | i | 6
O=C(NCCc1ccco1)c1ccc(CN2C(=O)CSc3ncccc32)cc1 | . | . | . | . | . | 3
Cc1ccc(CNC(=O)c2sc3nc4n(c(=O)c3c2C)CCCC4)cc1 | . | 13µM* | i | 0% | i | -1
CC(C)c1ccc(NC(=O)COc2ccccc2)cc1 | -7% | 10µM* | i | 6% | i | 0
CC(OC(=O)c1cc(-c2cccnc2)nc2ccccc12)C(=O)Nc1ccc2ccccc2c1 (configuration not stated) | 9% | -7% | i | 6% | 5.6µM* | 0
CCc1ccc(NC(=O)CCn2c(=O)c3cccn3c3ccccc32)cc1 | -5% | 13µM* | i | 5% | ? | -2
CCNc1c(NC(=O)Nc2cccc(C)c2C)c(=O)oc2ccccc12 | . | . | . | . | . | -2
CCCC(=O)N/C(N)=N/c1nc2ccccc2o1 | -18% | 13µM* | i | 5% | i | -6
CSCCC(=O)N1CCN(c2oc(-c3ccco3)nc2C#N)CC1 | . | . | . | . | . | 9
O=C(N[C@H](Cc1ccc(Cl)cc1)C(=O)O)OCC1c2ccccc2-c2ccccc21 | 1% | -14% | i | 14% | i | 2
CN(C)S(=O)(=O)Oc1ccsc1C(=O)Nc1ccc(C(F)(F)F)cc1 | -15% | 2% | ? | 8% | i | 3
COC1=Cc2c(ccc3ccc(=O)oc23)OC1(C)C | . | 13µM* | i | 8% | i | 0
SMILES | aSyn yeast inh | TDP43 rescue | Abeta rescue | IDH1 R132H inh | FUS yeast rescue | LDHA block
N/C(=N\OC(=O)c1ccco1)c1ccc(Br)cc1 | -48% | 14µM* | i | 4% | i | -3
CC(=O)Nc1cc(C(=O)NCc2ccc(C)cc2)ccc1S(=O)(=O)c1ccc(Cl)cc1 | 0% | 29% | i | -6% | i | -4
CCOC(=O)COc1ccc(/C=C2/NC(=O)NC2=O)cc1Br | . | . | . | . | . | -2
Oc1ccccc1C1C=C(c2ccc3c(c2)OCO3)NC(c2cccc(Cl)c2)N1 (configuration not stated) | 4.5µM* | . | . | . | . | -6
O=S(Cc1ccc(Br)cc1)Cc1nnc(SCc2c(F)cccc2Cl)n1-c1ccccc1 (configuration not stated) | 9% | 14% | i | 1% | . | 5
O=C(O)C(c1c[nH]c2ccc(OCc3ccccc3)cc12)N1CCN(CCOCCO)CC1 (configuration not stated) | . | . | . | . | . | 6
C[C@H](CO)N1C[C@H](C)[C@@H](CN(C)S(=O)(=O)c2ccccc2)OCc2cn(nn2)CCCC1=O | -20% | -13% | i | 10% | i | 1
Cc1ccc(NC(=O)[C@H](C)NC(N)=O)cc1Cl | . | . | . | . | . | 11
Cc1cc(C)c2nc(-c3ccc(Cl)s3)cc(C(=O)O)c2c1 | . | . | . | . | . | 0
Cc1nc2ccc(NC(=O)Cc3ccc4c(c3)OCCO4)cc2s1 | -49% | 3.5µM* | i | -1% | . | 1
C#CCN(C[C@@H]1[C@@H](OC(=O)NCc2ccco2)[C@@H](OC(=O)NCc2ccco2)Cn2c(=O)ccc(=O)n21)S(=O)(=O)c1ccc(C)cc1 | -7% | 21% | i | 7% | ? | -3
c1csc(CSc2nnc3sc4ccccc4n23)c1 | -1% | 14µM* | i[9.22 µM] | 12% | i | -3
Cc1ccc2oc(-c3cccc(N)c3)nc2c1 | -3% | 13µM* | i | 12% | i | -5
CN(Cc1ccccc1)C(=S)NC(=O)c1cccs1 | 5% | ? | 13µM* | 9% | i | -4
S=c1[nH]nc(-c2cc(-c3ccccc3)n[nH]2)n1/N=C/c1ccc(Br)s1 | -1% | 9% | i | ? | i | -43*
CS(=O)(=O)/C(C#N)=C\c1ccc(-c2ccccc2)cc1 | . | . | . | . | . | 9
Cc1cc2oc(=O)cc(-c3ccccc3)c2c(C)c1-c1ccc(O)cc1 | -54% | 14µM* | i | -10% | ? | -4
CC(C)N(C(=O)COC(=O)c1ccc2ccccc2n1)C(C)C | . | . | . | . | . | -4
CN(CCOc1cccc(Cl)c1)Cc1cc(=O)oc2cc(O)ccc12 | . | . | . | . | . | -1
C#CC(c1ccccc1)(c1ccccc1)n1ccnc1 | 6% | 3.5µM* | i | -1% | i | -8

Screens as filed in PubChem BioAssay.
